# Tau fibril FP: blocks human tau fibril formation measured by polarization; P10636; K18 P301L tau heparin fibrillization, Alexa594 FP, 6 h; Potency, µM (titrated, usually from 57.7 µM), for the others: at the top dose activity, negative = inhibition, hits mostly inhibitors; hit rate 0.39% among 280,000; AID 1468; note: nearly all actives have a fitted effect of over 55% in size
#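 Human K18 P301L fragment (15 uM unlabeled plus 0.24 uM Alexa 594-labeled) in 100 mM sodium acetate pH 7 with compound, aggregation induced by 20 uM heparin for 6 hr at 37 C. ThT (30 uM) added for 1 hr, then Alexa 594 FP read.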
# Tau fibril ThT: inhibitors of human tau fibril formation, thioflavin T binding. hit rate 2.1% among 270,000. P10636. recombinant tau K18 P301L, heparin-induced fibrillization, ThT fluorescence. Potency, µM (top dose mostly 57.4 µM), inactives show top-dose activity, negative = inhibition, hits mostly inhibitors; note: nearly all actives have a fitted effect of over 55% in size
#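 Heparin-induced fibrillization of the P301L-mutant K18 repeat-domain fragment of human tau was followed by ThT binding in quantitative high-throughput format.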
# Tau fluor cs: counter-screen for tau fibril formation inhibitors. tau K18 P301L Alexa594 fluorescence, heparin fibrillization. AID 1463. Potency, µM (titrated, usually from 57.7 µM), for inactives: top-dose activity change, negative = decrease. hit rate 0.93% among 280,000; note: nearly all actives have a fitted effect of over 55% in size
#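 Human tau K18 P301L (15 uM unlabeled, 0.24 uM Alexa 594-labeled) in 100 mM sodium acetate pH 7 with 20 uM heparin, 6 hr at 37 C. ThT 30 uM added, 1 hr ambient; Alexa 594 FP and total fluorescence read at 555/632 nm.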
# KDM4E inh: blocks human JMJD2E demethylase activity; B2RXH2; JMJD2E catalytic domain, FDH-coupled NADH fluorescence (FDH is formaldehyde dehydrogenase); Potency, µM (top dose mostly 57.1 µM), inactives show at the highest dose activity change, negative = inhibition, most hits filed as inhibitors; hit rate 1.6% among 230,000; active = well fitted inhibition curve with a large enough effect, not every such curve was filed as active; inconclusive = small, poorly fitted or top-dose-only effect, or another doubt; inactive = no such curve, though single readings can be large or run the other way;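 note: 0% = wells with enzyme and -100% = buffer wells without enzyme; nearly all actives have a fitted effect of over 50% in size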
# HPGD block: blocks human HPGD enzyme activity; purified HPGD, NADH fluorescence kinetic, PGE2 substrate; hit rate 4.3% among 150,000; P15428; Potency, µM, for inactives: at the highest dose activity change, negative = inhibition, hits mostly inhibitors; active = well fitted inhibition curve with a large enough effect, not every such curve was filed as active; inconclusive = small, poorly fitted or top-dose-only effect, or another doubt; inactive = no such curve, though single readings can be large or run the other way
# Target sequence (P15428 whole entry, looked up): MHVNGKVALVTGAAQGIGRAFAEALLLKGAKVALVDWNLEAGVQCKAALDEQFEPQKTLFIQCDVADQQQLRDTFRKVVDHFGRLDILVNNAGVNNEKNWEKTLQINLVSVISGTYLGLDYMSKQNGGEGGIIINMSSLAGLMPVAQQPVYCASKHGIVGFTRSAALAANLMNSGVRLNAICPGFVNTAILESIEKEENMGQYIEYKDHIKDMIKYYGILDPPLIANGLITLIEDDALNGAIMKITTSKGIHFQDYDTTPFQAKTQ
#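 20 nM HPGD preincubated 15 min at room temperature with compound in 50 mM Tris-HCl pH 8, 0.01% Tween 20. Started with 1 mM NAD+ and 30 uM prostaglandin E2; NADH fluorescence (360/450 nm) read 5 times over 30-s intervals, last minus first.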
# ALDH1A1 block: inhibitors of human aldehyde dehydrogenase 1A1; P00352; hit rate 7.3% among 220,000; Potency, µM (highest dose often 75.3 µM), for inactives: at the highest dose activity, negative = inhibition, most hits filed as inhibitors; Purified ALDH1A1, NADH fluorescence, propionaldehyde substrate; active = well fitted inhibition curve with a large enough effect, not every such curve was filed as active; inconclusive = small, poorly fitted or top-dose-only effect, or another doubt; inactive = no such curve, though single readings can be large or run the other way;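 note: plate controls were no enzyme wells and a reference inhibitor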
# Target sequence (P00352 whole entry, looked up): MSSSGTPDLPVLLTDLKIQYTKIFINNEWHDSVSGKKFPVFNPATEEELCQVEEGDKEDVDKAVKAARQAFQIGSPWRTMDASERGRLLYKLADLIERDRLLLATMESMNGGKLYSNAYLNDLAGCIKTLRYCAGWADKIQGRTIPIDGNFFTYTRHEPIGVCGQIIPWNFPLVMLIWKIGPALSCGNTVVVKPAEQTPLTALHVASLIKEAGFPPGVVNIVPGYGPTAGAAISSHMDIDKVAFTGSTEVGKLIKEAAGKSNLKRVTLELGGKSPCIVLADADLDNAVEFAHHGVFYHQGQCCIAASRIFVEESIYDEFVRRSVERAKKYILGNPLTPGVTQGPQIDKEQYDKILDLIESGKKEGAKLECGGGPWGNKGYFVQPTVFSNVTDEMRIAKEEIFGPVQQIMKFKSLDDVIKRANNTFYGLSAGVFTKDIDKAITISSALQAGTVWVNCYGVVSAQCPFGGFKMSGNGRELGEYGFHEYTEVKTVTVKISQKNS
# The depositor's hits bear a star; u = inconclusive; x = no result shown; [ ] = dose if it differs, or a comment. An excerpt weighted towards active compounds, which were near 9.9% of everything screened. Unless noted, calls come from the whole dose curve; as a rule, active = well fitted curve in the direction sought with a large enough effect; inconclusive = small, poorly fitted or top-dose-only effect, or another doubt; inactive = no such curve, though single readings can be large; an effect the other way counts as inactive or inconclusive. Unless noted, % is set by controls: 0 for no effect and ±100 for the full control effect; potency is the fitted concentration of half-maximal effect.
SMILES,Tau fibril FP,Tau fibril ThT,Tau fluor cs,KDM4E inh,HPGD block,ALDH1A1 block
O=C1c2ccccc2C(=O)N1Cc1ccc2c(c1)OCO2,1.4%,7.5%,-2.6%,4.4%,-16.6%,7.8%
O=C(Cc1cccs1)N1CCCC(c2nc3c(nnn3Cc3cccc(Cl)c3)c(=O)[nH]2)C1 (centres undefined),1.4%,-16.9%,-9.8%,-1.4%,6.31µM*,-8.5%
CC(NC(=O)c1nn(C)c2c1CSc1ccccc1-2)c1ccccc1 (centres undefined),-6.5%,-14.2%,-12.8%,x,x,x
O=C(CNCc1ccccn1)N1CCc2ccccc2C1,-6.5%,-10.1%,-7.5%,u,x,x
Cc1cc(=O)oc2cc(Oc3ccc([N+](=O)[O-])cc3[N+](=O)[O-])ccc12,-0.1%,u,12.6µM*[quencher],u,-19.4%,u
COC(=O)c1sc(NC(=O)CSc2nnnn2-c2cccc(OC)c2)nc1C,u,-1.0%,-13.4%,11.2%,-14.6%,-1.6%
CCOc1ccc(C(=O)N/N=C/c2ccccc2[N+](=O)[O-])cc1,5.1%,u,-9.5%,-24.1%,-6.7%,-16.2%
O=C(CCc1nc2ccccc2[nH]1)Nc1ccc2c(c1)OCO2,-1.1%,u,-25.6%,-8.3%,-12.6%,10µM*
OCCN1CCN(C(c2ccccc2Cl)c2sc3nc(-c4ccco4)nn3c2O)CC1 (centres undefined),u,-0.2%,-3.8%,x,x,x
c1cncc(-c2nc(-c3ccco3)cs2)c1,u,u,-20.8%,-28.6%,u,1.26µM*
COc1cccc(Oc2cnc(N)nc2-c2ccc(OC)cc2O)c1,-8.3%,-12.2%,u,-4.3%,-15.6%,-0.3%
Cc1cnc(C(=O)N2CCCC(C(=O)c3ccc(C(C)(C)C)cc3)C2)cn1 (centres undefined),2.2%,5.7%,13.2%,-2.8%,x,12.6µM*
Cc1ccc(C(=O)CCNc2cccc(Br)c2)o1,2.8%,-14.5%,-28.5%,1.9%,-12.1%,u
CN=C1N[C@H](c2ccccc2)N(c2ccccc2)S1,31.6µM*,20µM*,-15.8%,7.94µM*,12.6µM*,1.26µM*
OC[C@H](CCc1c[nH]c2ccccc12)c1c[nH]c2ccccc12,x,x,x,x,-29.1%,u
COc1ccc(/C=N\NC(=O)c2cccc([N+](=O)[O-])c2)cc1Cn1cc([N+](=O)[O-])cn1,5.3%,u,u,6.0%,x,20µM*
CC(C)C(Nc1ccc(S(=O)(=O)N2CCOCC2)cc1[N+](=O)[O-])C(=O)O (centres undefined),0.7%,-13.3%,-2.5%,6.1%,x,1.26µM*
CCC(c1nnnn1Cc1ccccc1)N1CCN(C(=O)c2ccco2)CC1 (centres undefined),-1.6%,-9.8%,-2.0%,-8.1%,-8.0%,6.31µM*
O=C(NC(NNc1ccc([N+](=O)[O-])cc1)(C(F)(F)F)C(F)(F)F)c1ccccc1Cl,-14.1%,u,u,u,14.1µM*,14.1µM*
N#Cc1ccc(N2C(=O)[C@@H]3C(C(=O)c4ccc5ccccc5n4)=NN[C@@H]3C2=O)cc1,-4.1%,8.4%,0.7%,1.9%,-19.9%,7.94µM*
CN(C)/C=C1\C(=O)N(c2ccc(Cl)cc2)CS1(=O)=O,6.0%,-6.6%,2.1%,7.5%,15.8µM*,4.9%
COc1ccc(Cc2nnc(NC(=O)C3CCCO3)s2)cc1 (centres undefined),-2.1%,9.6%,-0.5%,1.1%,-17.7%,u
C=CCN1C(=O)CSc2ccc(C(=O)NCc3ccco3)cc21,2.9%,-15.5%,-6.6%,-2.5%,-15.5%,22.4µM*
COc1ccc(-c2nnc(Nc3ccc(OC)c(C(N)=O)c3)c3ccccc23)cc1,9.7%,u,u,x,x,x
COc1cc(CNc2ccc3[nH]c(=O)[nH]c3c2)cc(Cl)c1OCC(=O)NC(C)(C)C,u,11.2µM*,u,u,u,u
SMILES,Tau fibril FP,Tau fibril ThT,Tau fluor cs,KDM4E inh,HPGD block,ALDH1A1 block
Cn1c(=O)c2c(nc(CN3CCN(C(=O)c4ccco4)CC3)n2Cc2ccc(F)cc2)n(C)c1=O,u,-0.4%,2.8%,-6.4%,-11.6%,20µM*
Cc1ccc(CCNC(=O)C23CN(Cc4ccccc4)CC2C(c2ccc([N+](=O)[O-])cc2)=NO3)cc1 (centres undefined),u,-11.2%,-24.3%,0.4%,-13.9%,14.1µM*
Cc1ccc(O)c(-c2cc(-c3ccccc3C)[nH]n2)c1,-5.0%,u,u,0.1%,22.4µM*,5.8%
COc1ccc(NC(=O)C(NS(=O)(=O)c2cccc3nsnc23)c2ccccc2)cc1 (centres undefined),-4.1%,-10.1%,-27.0%,x,x,x
CCOC(=O)C1CCN(C(=O)C2c3ccccc3C(=O)N(C)C2c2ccc(OC)cc2)CC1 (centres undefined),-1.6%,-0.4%,4.0%,-0.7%,-5.5%,2.82µM*
COc1ccc(NS(=O)(=O)c2ccc(SC)cc2)cc1,1.5%,3.4%,-5.7%,2.8%,-19.4%,0.159µM*
O=C1CSC(=S)N1/N=C/c1ccc(O)c(O)c1O,7.08µM*,3.55µM*,u,2.24µM*,x,x
Cc1ccccc1OCC(=O)Nc1ccccc1N1CCCCC1,2.8%,u,-6.6%,5.4%,-20.0%,-0.4%
CSc1cccc(NC(=O)CN2C(=O)COc3ccc(Cl)cc32)c1,u,-6.2%,u,x,x,x
Cc1cc2n(n1)SC(Nc1cccc3ccccc13)N2 (centres undefined),-9.9%,-9.8%,-11.3%,u,-20.9%,12.6µM*
N#C/C(=C\c1ccc(O)cc1)C(=O)N1CCCC1,-0.5%,-6.8%,-6.7%,-7.8%,x,u
Cc1noc(C)c1C(=O)N1CCC[C@@]2(CCN(Cc3cc(C(F)(F)F)cc(C(F)(F)F)c3)C2)C1,x,x,x,x,-1.2%,3.3%
CC(=O)OC1CC[C@@]2(C)C(CC[C@@]3(C)C2CC=C2C4CC(C)(C)CC[C@]4(C)CC[C@@]23C)C1(C)C (some centres undefined),-4.6%,-7.7%,-6.7%,-47.1%,-4.6%,1.9%
CC(C)COC(=O)c1cccc2c1-c1ccccc1/C2=N\O,28.2µM*,-5.0%,-28.6%,-21.0%,-4.6%,8.2%
Cc1cc2c(cc1C)C(c1ccsc1)CC(=O)N2 (centres undefined),6.6%,0.5%,-8.0%,-3.5%,x,u
CCCCC(CCC(=O)O)(C(=O)OCC)c1csc(Nc2ccccc2)n1 (centres undefined),4.1%,-17.1%,-3.3%,2.1%,x,3.9%

# Compound activity deposited in PubChem by National Center for Advancing Translational Sciences (NCATS).
